Sampled rows, rich in hits. Any-hit rate of the full collection: about 8.7%.
JMJD2A Tudor inh: inhibitors of human JMJD2A Tudor domain | O75164 | AlphaScreen JMJD2A-Tudor / H3K4me3 peptide binding | Potency, µM (series often up to 114 µM), without a hit: top-dose activity change, negative = inhibition, usual class: inhibitors | 390,000 tested, 4.4% active | AID 504339; also: % is scaled to controls: 0 for no effect and ±100 for the full control effect; nearly all actives have a fitted effect of over 50% in size
G9a block: inhibitors of human histone lysine methyltransferase G9a; Q96KQ7; G9a H3K9 monomethylation, AlphaScreen, 2 h; Potency, µM (titrated, usually from 102 µM), for the others: at the highest dose activity, negative = inhibition, most hits filed as inhibitors; 350,000 tested, 8.8% active; AID 504332; also: % is scaled to controls: 0 for no effect and ±100 for the full control effect; nearly all actives have a fitted effect of over 75% in size
Target sequence (Q96KQ7 913-1193 limits assumed): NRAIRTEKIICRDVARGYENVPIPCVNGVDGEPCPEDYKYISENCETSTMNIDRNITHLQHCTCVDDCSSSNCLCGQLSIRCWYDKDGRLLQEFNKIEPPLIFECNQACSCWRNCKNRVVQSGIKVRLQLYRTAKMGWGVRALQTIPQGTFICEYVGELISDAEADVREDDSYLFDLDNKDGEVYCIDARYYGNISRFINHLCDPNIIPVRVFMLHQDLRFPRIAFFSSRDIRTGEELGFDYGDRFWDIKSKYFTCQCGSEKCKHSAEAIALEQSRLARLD
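Using a bead-based AlphaScreen, monomethylated H3K9 product from 2 h room-temperature reactions (G9a 20 nM, peptide 500 nM, SAM 20 uM) was detected with 0.5 ug/mL rabbit anti-H3K9me1 antibody.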
HP1b binding inh: inhibitors of HP1-beta chromodomain binding to methylated histone tails. AlphaScreen HP1-beta / biotin-H3K9me3 peptide binding. P83916. 390,000 tested, 0.56% active. Potency, µM (top dose mostly 114 µM), inactives show at the top dose activity change, negative = inhibition, usual class: inhibitors; also: nearly all actives have a fitted effect of over 70% in size
Target sequence (P83916 whole entry, looked up): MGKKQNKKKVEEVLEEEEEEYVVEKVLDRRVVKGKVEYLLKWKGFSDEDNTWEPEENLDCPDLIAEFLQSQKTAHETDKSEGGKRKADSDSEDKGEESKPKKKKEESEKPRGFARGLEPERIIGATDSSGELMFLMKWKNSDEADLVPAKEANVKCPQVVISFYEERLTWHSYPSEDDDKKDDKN
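AlphaScreen: HP1-beta (50 nM) preformed 30 min with biotin-H3(1-18)K9me3 peptide (50 nM) in PBS pH 7.4, 0.01% Tween-20. Compound added for 30 min at RT, then streptavidin donor/nickel chelate acceptor beads (10 ug/mL) for 30 min.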
BAZ2B inh: inhibitors of human BAZ2B bromodomain | Q9UIF8 | 360,000 tested, 4.4% active | AlphaScreen BAZ2B-H3K14Ac peptide displacement | Potency, µM (titrated, usually from 114 µM), inactives show at the top dose activity change, negative = inhibition, usual class: inhibitors; also: % is scaled to controls: 0 for no effect and ±100 for the full control effect; nearly all actives have a fitted effect of over 60% in size
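Multi-concentration screen (max 110 uM) measuring displacement of acetylated histone H3 peptide from BAZ2B by AlphaScreen, using 50 nM protein, 50 nM peptide and 10 ug/mL streptavidin donor plus Ni-chelate acceptor beads.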
Sfp inh: Sfp phosphopantetheinyl transferase inhibition. Q9F4F7. Biochemical Sfp PPTase activity, qHTS. Potency, µM, for the others: largest response in the series, negative = inhibition, actives largely listed as inhibitors. 310,000 tested, 3.5% active. AID 1490;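 also: the enzyme is Sfp with the accession as filed and its product quenches rhodamine fluorescence; 0% = enzyme reaction without inhibitor and -100% = no enzyme wells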
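Step 1, compound plus 15 nM Sfp-PPTase, 15 min, room temperature. Step 2, add rhodamine-CoA (5 uM) and BHQ-2-YbbR (12.5 uM). Step 3, read 525/598 nm fluorescence at 0 and 30 min.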
12-LOX inh: blocks human arachidonate 12S-lipoxygenase | P18054 | purified 12hLO, xylenol orange hydroperoxide absorbance | Potency, µM (doses to about 108 µM), for the others: at the highest dose activity change, negative = inhibition, hits mostly inhibitors | 580,000 tested, 1.1% active | AID 1671190; also: % is scaled to controls: 0 for no effect and ±100 for the full control effect
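Purified human 12hLO at 150 nM in 25 mM Hepes, 0.01% Triton X-100, pH 7.0, preincubated 15 min at room temperature with compound. Reaction started with 40 uM arachidonic acid, 30 min at room temperature. Hydroperoxide measured by Fe-xylenol orange, 573/405 nm absorbance ratio.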
* hit, by the source's call; ? = inconclusive; . = no result shown; ! = not active in a repeat; [ ] = another dose, or the depositor's remark. Calls follow the shape of the dose curve; as a rule, active = well fitted curve in the direction sought with a large enough effect; inconclusive = small, poorly fitted or top-dose-only effect, or another doubt; inactive = no such curve, though single readings can be large; an effect the other way counts as inactive or inconclusive. Potency is read from the fitted curve at half-maximal effect.

SMILES	JMJD2A Tudor inh	G9a block	HP1b binding inh	BAZ2B inh	Sfp inh	12-LOX inh
Cn1cc(C(c2ccccc2OCC(=O)O)c2cn(C)c3ccccc23)c2ccccc21	14µM*	-14%	?	50µM*	-3%	19%
C#CCOCCOCCOCCNc1nc(N2CCN(C(=O)C(Cc3ccc(O)cc3)n3cc(C(N)C(C)CC)nn3)CC2)nc(N2CCN(C(=O)C(Cc3ccc(O)cc3)n3cc(C(N)C(C)CC)nn3)CC2)n1 (stereo not drawn)	35µM*	?	36%	50µM*	-3%	-10%
COc1ccc(N2CCN(C(=O)CCc3ccccc3OC)CC2)cc1	?	79µM*	-7%	?	9%	0%
CCn1c(SCC(=O)c2ccc(O)c(O)c2)nnc1-c1ccccc1	?	14µM*	10%	?	-18%	?
Cc1ccc(C(=O)/C=C/c2cc(Br)cc(Br)c2O)o1	?	35µM*	-19%	?	?	?
COCCCN1C(=O)c2[nH]nc(-c3cc(C)cc(C)c3O)c2C1c1ccc(O)c(OC)c1 (stereo not drawn)	-35%	45µM*	-4%	-10%	-2%	-18%
CC(C)CN(C(=O)CSc1nc2ccccc2[nH]1)c1c(N)n(Cc2ccccc2)c(=O)[nH]c1=O	.	.	.	.	.	2%
CCOC(=O)C(NCCCO)c1ccccc1 (stereo not drawn)	2.5µM*	50µM*	?	-22%	-1%	?
CC1Cc2ccccc2N1C(=O)c1ccc(N2CCCCC2)c([N+](=O)[O-])c1 (stereo not drawn)	40µM*	32µM*	?	32µM*	-6%	-24%
CC(C)C[C@@H](CNCC(=O)[C@H](C)NC(=O)c1[nH]cnc1C(=O)N[C@H](CN)CC(C)C)NC(=O)c1nc[nH]c1C(=O)N[C@@H](C)C(=O)O	56µM*	.	33%	.	.	37%
CCOC(=O)C(CC)Sc1nnc(CSc2ncccn2)n1-c1ccccc1 (stereo not drawn)	.	.	.	.	.	-31%
CCOc1ccc(C2C(C#N)=C(N)N(c3sc4c(c3C#N)CCCC4)C3=C2C(=O)CCC3)cc1 (stereo not drawn)	-22%	-10%[59 µM]	29%	-5%	10%	34%
O=[N+]([O-])c1ccc(CN2CCC(Cc3ccccc3)CC2)cc1	28µM*	?	?	50µM*	-20%	?
CCCCNc1ncnc2c1cnn2-c1ccc(Cl)cc1	-10%	-2%	63%	-3%	8%	?
N#Cc1c(-c2ccccc2)cc(-c2ccccc2)nc1SCC(=O)Nc1ccc(Cl)cc1	7%	?	43%	12%	.	-14%
CCC1(C)Cc2c(sc3nc(NN)n(C)c(=O)c23)CO1 (stereo not drawn)	-13%	45µM*	1%	15%	-2%	?
COc1cc(OC)c(OC)cc1/C=C(/C#N)c1nc2ccccc2[nH]1	.	.	.	.	.	11%
Cc1c(C#N)c(NC(=O)CN2CCN(CC(=O)N3CCCC3)CC2)n(C2CCCCC2)c1C	.	.	.	.	.	3%
N[C@@H]1CONC1=O	.	20µM*!	.	-5%	17%	-6%[57.4 µM]
CCOC(=O)N1CCN(C(=O)/C(=C/c2ccc(OC)c(OC)c2)NC(=O)c2ccccc2)CC1	-9%[57.1 µM]	11%[0.501 µM]	12%	7%	7%	-11%
Cc1ccc(-c2cc(C(=O)N3CCN(c4ccc(F)cc4)CC3)c3ccccc3n2)o1	56µM*	45µM*	-17%	40µM*	25µM*	14µM*
O=C(CCS(=O)(=O)c1ccccc1)Nc1ncc([N+](=O)[O-])s1	-6%	45µM*	7%	-1%	9%	0%
CC(=C1SC(=S)NC1=O)c1ccc(Cl)c(O)c1	.	.	.	.	.	28µM*
CC(NC(=O)C1CCN(c2cc(C(F)(F)F)ncn2)CC1)c1ccccc1 (stereo not drawn)	.	.	.	.	.	45µM*
Cc1cc(Cl)c(OCCCNCc2ccccc2)c(Br)c1	?	11µM*	-20%	?	?	?
SMILES	JMJD2A Tudor inh	G9a block	HP1b binding inh	BAZ2B inh	Sfp inh	12-LOX inh
CCc1ncc(CN2CCCC(C(=O)Nc3cccc(-c4ccc(F)cc4)c3)C2)cn1 (stereo not drawn)	-14%	17%	5%	-22%	8%	?
N#Cc1nc(COc2ccccc2Cl)oc1NCc1ccc(F)cc1	?	45µM*	4%	?	17%	12%
CCN(CC)C(=O)CC(c1ccc2c(c1)OCO2)c1c(OC)cc(OC)c2ccc(=O)oc12 (stereo not drawn)	-34%	-3%[59 µM]	4%	-35%	-3%	-18%
COc1ccc(/C=C(\NC(=O)c2ccccc2)C(=O)OC[C@@H]2CCC[N+]3(C)CCCCC23)cc1OC (stereo partly drawn)	16µM*	-17%[59 µM]	?	-11%	13%	?
CCC(CC)n1c(=O)n(Cc2cc(C(C)C)no2)c2cc(C(=O)O)cnc21	.	.	.	.	.	1%
CCOc1ccc(NC(=O)c2cnccn2)cc1	17%	-3%[59 µM]	22%	-1%	18%	0%
O=C(NC[C@H]1O[C@@H]2C[C@@H](CC(=O)N3CCOCC3)O[C@@H]2[C@@H]1O)NC1CCCCC1	.	.	.	.	.	0%[176 µM]
COC(=O)C1=C(C)N(Cc2ccc(Cl)cc2)C(=S)NC1c1ccc(F)cc1 (stereo not drawn)	.	.	.	.	.	40µM*
C=CCn1c(-c2ccccc2)c[nH]c1=S	7.9µM*	?	?	-34%	79µM*	?
c1csc(-c2nn3c(-c4ccncc4)nnc3s2)c1	.	12%	.	0%	23%	.
CC(C)[C@@H](N)C(=O)O	.	-1%[59 µM]	.	.	-20%	.
CN1CCN(CCC(=O)Nc2cccc(Br)c2)CC1	-9%	56µM*	20%	-30%	18%	?
O=C(O)Cc1sc(Nc2ccccc2)nc1-c1ccc(Cl)cc1	45µM*	18µM*	?	-28%	?	?
Cc1cc(C)nc(N/N=C/C2=C(O)CC(c3ccc(F)cc3)CC2=O)n1 (stereo not drawn)	32µM*	1%	44%	22µM*	8%	-22%
CC1=CC(c2ccc(Cl)cc2)n2nc(NS(=O)(=O)c3ccc(C)cc3)nc2N1 (stereo not drawn)	-24%	32µM*	28%	-11%	-4%	?
COc1ccc(/C(O)=C/C(=O)C(=O)NNC(=O)C(O)(c2ccccc2)c2ccccc2)cc1	79µM*	-18%	19%	-37%	8%	2%
CCc1ccc(C(=O)c2cn(CC(=O)Nc3ccc4c(c3)OCCO4)c3ccc(CC)cc3c2=O)cc1	2%	-1%[59 µM]	43%	79µM*	.	-24%
CC(C)OC(=O)c1c(NC(=O)CCC(=O)O)sc2c1CCCCC2	-15%	-10%	28%	-27%	4%	-13%
COc1ccc(S(=O)(=O)NCC(c2ccco2)N2CCc3ccccc32)cc1 (stereo not drawn)	?	?	?	?	.	-17%
O=C(Nc1ccc([N+](=O)[O-])cc1)c1nc[nH]c1C(=O)NC1CCCCC1	-21%	20%[59 µM]	20%	50µM*	4%	8%
CC(C)c1ccc(C(NC(=O)c2n[nH]c(=O)c3ccccc23)C(C)C)cc1 (stereo not drawn)	.	.	.	.	.	20%
CN(C)c1ccc(CN[C@H]2C[C@H]3C(=O)NC[C@@H](CCC(=O)NC4CC4)N3C2)cc1	.	.	.	.	.	19%[176 µM]
O=c1c2c(nc3cc(-c4ccccc4)[nH]n13)CN(S(=O)(=O)c1cccs1)CC2	.	.	.	.	.	20%
CCN(C(=O)C1CCCO1)C1CC1 (stereo not drawn)	.	.	.	.	.	-24%
CCOC(=O)C1CCN(C2=NC(=O)/C(=C/c3ccc(OC)c(OC)c3)S2)CC1	-21%	40µM*	0%	-22%	-8%	0%
